An excerpt weighted towards active compounds, which were near 2.2% of everything screened.
sPLA2-III inh: human group III sPLA2 inhibitors, primary screen, biochemical, QFRET, BODIPY PC-A2 liposome substrate. 0.56% of 370,000 active. inhibition, % at 12.2 µM. Group 3 secretory phospholipase A2 (Homo sapiens), Q9NZ20. QFRET BODIPY PC-A2 liposome hydrolysis, fluorescence. AID 743126, 2013;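 active = inhibition above mean plus 3 SD of compounds lying within the high and low control bounds, cut at about 19% in these data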;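 also: 0% = median of test compound wells and 100% = no enzyme DMSO wells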
Target sequence (Q9NZ20 whole entry, looked up): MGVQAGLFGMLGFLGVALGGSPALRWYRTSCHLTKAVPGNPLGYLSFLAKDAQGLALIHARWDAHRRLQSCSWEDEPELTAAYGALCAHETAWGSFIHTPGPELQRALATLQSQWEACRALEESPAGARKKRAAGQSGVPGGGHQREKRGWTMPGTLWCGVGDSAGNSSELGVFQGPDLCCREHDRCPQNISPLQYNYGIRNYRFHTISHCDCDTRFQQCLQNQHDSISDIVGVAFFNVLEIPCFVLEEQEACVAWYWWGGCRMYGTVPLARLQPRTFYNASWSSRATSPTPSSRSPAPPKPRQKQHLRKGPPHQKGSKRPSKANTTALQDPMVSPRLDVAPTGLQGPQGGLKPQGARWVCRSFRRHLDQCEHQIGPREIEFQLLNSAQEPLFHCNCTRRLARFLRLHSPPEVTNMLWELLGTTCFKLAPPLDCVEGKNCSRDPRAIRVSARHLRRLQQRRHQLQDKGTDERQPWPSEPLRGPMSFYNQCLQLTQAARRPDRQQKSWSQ
Efflux pump inh: inhibitors of Candida efflux pumps in yeast, primary screen, S. cerevisiae, Nile Red, multiplex | inhibition, % at 10 µM | 0.44% of 330,000 active | S. cerevisiae Candida pump triplex;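 active = plate passing quality check with inhibition over a set limit, or well fluorescence over plate mean plus 4 SD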;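 also: Nile Red retained in pooled yeast measured as flow cytometry median fluorescence; 0% = buffer negative control and 100% = Enniatin B positive control; higher means more Nile Red kept so more efflux inhibition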
SUMO Mot1 rescue: yeast Mot1-301 growth rescue at high temperature, primary screen, SUMOylation pathway inhibitor project, S. cerevisiae, ATP luminescence, 38.5C | 1% of 320,000 active | growth rescue, % at 18.8 µM | AID 2716, 2010 | S. cerevisiae Mot1-301 growth rescue; percent above DMSO median, 100 means doubled;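 active = every valid replicate shows activation above 250% relative to neutral control wells; inactive = the rest, any valid replicate at or below 250%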;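 also: OY570 slx delta 5 strain wells were the positive control but not used for scaling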
SKN-1 inh: suppressors of acrylamide-induced Pgst-4::GFP reporter in worms, primary screen, SKN-1 inhibitor project, whole organism, uHTS, GFP/RFP fluorescence ratio, strain VP596; C. elegans VP596 Pgst-4::GFP/RFP ratio, 24 h; inhibition, % at 21.8 µM; 0.49% of 360,000 active;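 active = interference check ratio from 0.5 to 1.5 plus GFP to RFP signal ratio inhibition reaching or exceeding a fixed threshold, cut at about 30% in these data, passing the limit was not always enough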
Yeast Mot1 SUMO: growth restoration of Mot1-301 yeast on galactose, dose response, SUMO pathway inhibitor project, whole organism, S. cerevisiae, ATP luminescence, cherry-picked samples. shares compounds with SUMO Mot1 rescue. S. cerevisiae Mot1-301 galactose growth, 24 h; -100 = growth of slx-deleted rescue strain. growth activity, percent, % at 42 µM. 2,300 tested, under 10 active. AID 493004, 2010;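 active = Signal drops as the depositor expects, and the fitted half-maximal dose is no more than ten times the top valid tested dose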;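 also: more negative values mean stronger growth rescue toward the control strain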
* = called active by the depositor; [ ] = dose if it differs, or a comment.

`CC1CCCN(C(=O)Cc2ccc(F)cc2)C1` (configuration not stated) gave sPLA2-III inh -2, Efflux pump inh 0, SUMO Mot1 rescue 408*, SKN-1 inh 1 and Yeast Mot1 SUMO 0.
Screening COc1cc(C(O)c2nc(-c3cccc(NC(C)=O)c3)cs2)ccc1F (configuration not stated) returned sPLA2-III inh -15 and SKN-1 inh -4.
For CC/C(=N\NC(=O)c1nnn(-c2nonc2N)c1-c1cccs1)c1ccccc1 the results were sPLA2-III inh -2, Efflux pump inh 0, SUMO Mot1 rescue 371*, SKN-1 inh 3 and Yeast Mot1 SUMO 1.
For Cc1nc(NCCN2CCOCC2)c2nnn(Cc3c(F)cccc3Cl)c2n1 the results were sPLA2-III inh 4, Efflux pump inh 0, SUMO Mot1 rescue 629*, SKN-1 inh 18 and Yeast Mot1 SUMO 0.
For Cc1cc2nccc(-c3ccccn3)n2n1 the results were sPLA2-III inh 1, Efflux pump inh 0, SUMO Mot1 rescue -11 and SKN-1 inh -3.
`CCn1c(-c2ccccc2)c(C(=O)CC#N)c2ccccc21` gave sPLA2-III inh -13, Efflux pump inh 0, SUMO Mot1 rescue 373*, SKN-1 inh 21 and Yeast Mot1 SUMO 0.
COc1cc2c(cc1OC)[C@@H](NC(=O)c1ccncc1)[C@H](C)[C@H]2c1ccccc1 was read as sPLA2-III inh -2.
Screening CCC(C)N1C(=O)CN(C2CCCCCC2)C(=O)C1c1ccccc1F (configuration not stated) returned sPLA2-III inh 0, Efflux pump inh 0, SUMO Mot1 rescue 422*, SKN-1 inh 6 and Yeast Mot1 SUMO -1.
`COCCCN1C(=O)c2[nH]nc(-c3cc(C)cc(C)c3O)c2C1c1ccc(O)c(OC)c1` (configuration not stated) gave sPLA2-III inh -35, Efflux pump inh 0, SUMO Mot1 rescue -2 and SKN-1 inh -10.
Screening CCC(C)N(C(=O)Cn1nnc(-c2ccc(Cl)cc2)n1)C1CCS(=O)(=O)C1 (configuration not stated) returned sPLA2-III inh -1, Efflux pump inh 0, SUMO Mot1 rescue 264 and SKN-1 inh 3.
Screening C=CCn1c(N)c(C(=O)Nc2ccc(C)c(C)c2)c2nc3ccccc3nc21 returned sPLA2-III inh 6, Efflux pump inh 0, SUMO Mot1 rescue 5 and SKN-1 inh 40*.
`COc1ccc(/C=C/C(=O)Nn2cnnc2)cc1` gave sPLA2-III inh 6, Efflux pump inh 0, SUMO Mot1 rescue 20 and SKN-1 inh 7.
Screening O=C(Nc1ccc([N+](=O)[O-])cn1)c1ccc2c(c1)OCO2 returned sPLA2-III inh -5, Efflux pump inh 0, SUMO Mot1 rescue 605*, SKN-1 inh 4 and Yeast Mot1 SUMO 2.
For CCC(c1nnnn1C(C)(C)CC)N(CCCO)Cc1cc2cc(C)cc(C)c2[nH]c1=O (configuration not stated) the results were sPLA2-III inh -4 and SKN-1 inh -19.
FC(F)(F)c1nnc(-c2ccccc2)nc1Oc1ccc(Cl)cc1Cl was read as sPLA2-III inh 5, Efflux pump inh 0, SUMO Mot1 rescue 739*, SKN-1 inh 3 and Yeast Mot1 SUMO 0.
For O=C(NCCN1CCOCC1)Nc1ccc(Cl)cc1Cl the results were sPLA2-III inh 0, Efflux pump inh 0, SUMO Mot1 rescue 901*, SKN-1 inh 4 and Yeast Mot1 SUMO 1.
Screening O=c1ccc2ccccc2c2ccccc12 returned sPLA2-III inh -3 and SKN-1 inh -3.
CC(C)(C)c1ccc(S(=O)(=O)C(C)(C)C)cc1 was read as sPLA2-III inh 3, Efflux pump inh 0, SUMO Mot1 rescue 18 and SKN-1 inh 4.
Screening C=CCOc1c(Cl)cc(CNCCC)cc1Cl returned sPLA2-III inh 8, Efflux pump inh 0, SUMO Mot1 rescue 29 and SKN-1 inh 6.
Screening NC(=S)N/N=C/c1cccc(/C=N/NC(N)=S)c1 returned sPLA2-III inh 9, Efflux pump inh 0, SUMO Mot1 rescue -29 and SKN-1 inh 1.
For CC1=Nc2ccc(C)cc2N(Cc2ccccc2)C(=O)C1 the results were sPLA2-III inh 0, Efflux pump inh 0, SUMO Mot1 rescue 629*, SKN-1 inh -11 and Yeast Mot1 SUMO 0.
Screening Cc1[nH]c2ccccc2c1Cc1n[nH]c(=S)o1 returned sPLA2-III inh 11, Efflux pump inh 0, SUMO Mot1 rescue -11 and SKN-1 inh 15.
Cn1c(=O)c2c(ncn2Cc2ccc(O)c([N+](=O)[O-])c2)n(C)c1=O was read as sPLA2-III inh 1.
For CCOC(=O)C(NC(=O)NCc1ccc(F)cc1)(OCC)C(F)(F)F (configuration not stated) the results were sPLA2-III inh 12, Efflux pump inh 0, SUMO Mot1 rescue -3 and SKN-1 inh 20.
Screening CCCNC(=O)Cn1sc2nc(C)cc(C)c2c1=O returned sPLA2-III inh 4, Efflux pump inh 0, SUMO Mot1 rescue 423*, SKN-1 inh 7 and Yeast Mot1 SUMO 0.
For CC(=O)c1cccc(-c2ccc3c(c2)C(C)(Cc2ccccc2F)C(=O)N3)c1 (configuration not stated) the results were sPLA2-III inh -11 and SKN-1 inh 11.
`CCOC(=O)c1nc(Nc2ccccc2CC)c2ccccc2n1` gave sPLA2-III inh -2, Efflux pump inh 0, SUMO Mot1 rescue 996*, SKN-1 inh 3 and Yeast Mot1 SUMO 0.
For CC(C)(C)c1cc(NCCCn2ccnc2)n2ncc(-c3ccc(Cl)cc3)c2n1 the results were sPLA2-III inh -18, Efflux pump inh 0, SUMO Mot1 rescue 622*, SKN-1 inh 26 and Yeast Mot1 SUMO -1.
For COc1ccc(C2=C(N)c3ccccc3C2=O)cc1 the results were Efflux pump inh 0, SUMO Mot1 rescue 457*, SKN-1 inh -3 and Yeast Mot1 SUMO -2.
N#CC(C#N)=C1C=CC=CN1/C(=C\c1ccccc1)C(=O)c1cccs1 was read as sPLA2-III inh 4, Efflux pump inh 0, SUMO Mot1 rescue -5 and SKN-1 inh 18.
